“And” between values parts separate entries of the source, which are not always exact repeats. Equal values may be shown once. Compounds without any hit were thinned out: in the full panel of roughly 83,000, 20% have a hit.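 The test compound was applied at a single concentration to cells in 96-well plates for 48 hours, and percent growth was recorded.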 Unmarked numbers belong to inactive results. The source made the active and inactive calls. Rule for the calls: active = growth percent below 10; inactive = the rest.
What follows are molecules tested on HL-60(TB) leukemia (assay: NCI-60 one-dose screen, 48 h (100 = growth as untreated, 0 = no growth, -100 = all killed)). Conditions: 10 µM unless noted.
O=c1[nH]c(=S)[nH]n1C(=S)n1[nH]c(=S)[nH]c1=O showed a growth of 99.1%. Work on CCC(C)NC(=O)c1ccccc1C (centres undefined) yielded a growth of 111%. Work on CC1=Nc2cnc(Nc3ccc(OCCN4CCCC4)cc3)nc2Nc2ccccc21 yielded a growth of 76.4%. COc1cc(-c2ccc(N=Nc3ccc4c(S(=O)(=O)O)ccc(N)c4c3O)c(OC)c2)ccc1N=Nc1ccc2c(S(=O)(=O)O)ccc(N)c2c1O showed a growth of 115%. N/C(=C\C(=O)n1nc(-c2ccccc2)cc1N)c1ccccc1 was tested, and the growth was 1.71% (active). With N#Cc1nn(-c2cc(=O)[nH]c3ccc(Cl)cc23)c(N)c1C#N the growth was 0.972% (active). For CC(C)OC1OC(OC(C)C)C(OC(C)C)OC1OC(C)C (centres undefined), the growth was 87.2%. In the case of CNc1ccc(Cl)cc1S(=O)(=O)c1ccccc1[N+](=O)[O-], the growth is reported as 65.3% and 79.9%. For COc1cc2cc(Oc3ccc(NC(=O)Nc4ccc(Cl)c(Cl)c4)cc3)c(C)nc2cc1OC, the growth was 9.64% (active). O=C(Nc1cccc(Cl)c1)c1cc([N+](=O)[O-])ccc1O gave a growth of 44.4%. Cc1ccc(-c2nc(/C=C3/C(=O)Nc4ccccc43)c3ccccn23)cc1 gave a growth of 113%. For Cc1ccc(F)c(NC(=O)Nc2ccc(-c3cccc4[nH]nc(N)c34)cc2)c1, the growth was 7.97% (active). With O=C(N/N=C/c1ccc(F)cc1)c1ccccc1Nc1cccc(C(F)(F)F)c1 the growth was 88.1%. COc1ccc(-c2conc2-n2nc(-c3ccccc3)nc2-c2ccccc2)cc1 was tested, and the growth was 99.3%. Molecule CS(=O)(=O)Nc1ccc([N+](=O)[O-])cc1Oc1ccccc1 has a growth of 92.9%. In the case of O=c1ccn2nc3ccccc3c2[nH]1, the growth is reported as 93.1%. With COC(=O)c1ccc2c(c1)nc(-c1cc3ccccc3[nH]c1=O)n2-c1cc(C(C)(C)C)[nH]n1 the growth was -16.9% (active). CCOc1ccccc1/C=N/N1CCCCCC1 gave a growth of 99.1%. In the case of COc1ccccc1/C=C/C(=O)/C=C/c1ccccc1O, the growth is reported as -5.37% (active). CC1(CO)CCCC12OCCO2 (centres undefined) gave a growth of 105%. With CCN1C(=S)N(c2ccccc2)C2NC(=S)N(/N=C/C=C/c3ccccc3OC)C21 (centres undefined) the growth was -52.9% (active). COc1ccc(OC)c(Nc2nc(-c3c(C)nc4sccn34)cs2)c1 showed a growth of 67.9%. With CN(C)c1ccc(-c2c(C#N)c(N)nn2C(=O)c2ccc(NC(=O)c3ccccn3)cc2)cc1 the growth was 96.5%. CCCC(=O)Oc1ccc(/C(=C(\C)c2ccc(Cl)cc2)c2ccc(OCCN(CC)CC)cc2)cc1 was tested, and the growth was -49.1% (active). In the case of Clc1cc(Cl)cc(N2N=C(c3cccc(Nc4ccncc4)c3)CC2c2ccc3c(c2)OCO3)c1 (centres undefined), the growth is reported as 8.01% (active). C#Cc1ccc(NC(=O)c2ccc(/C=C/C(=O)c3nccn3C)cc2)cc1 was tested, and the growth was -27.2% (active). Cc1nc2c(=O)[nH]c(SCC(=O)Nc3cccc(F)c3)nc2[nH]c1=O was tested, and the growth was 105%. For CCCCCCCCCC(=O)Oc1ccc(/C(=C(/C)c2ccccc2)c2ccc(OCCN3CCCC3)cc2)cc1, the growth was -30.4% (active). CC1=CCC2CC1C2(C)C (centres undefined) was tested, and the growth was 105% and 92.9%. COc1cc(/C=C\c2cc(/C=C\c3ccc(O)c(OC)c3)n(C(=O)COc3ccc(Cl)cc3Cl)n2)ccc1O was tested, and the growth was -18.7% (active). CCN(Cc1ccc(CN(CC)C(=O)C(Br)Br)cc1)C(=O)C(Br)Br was tested, and the growth was 13.1%. COc1ccc(C(=O)c2c(N)nc3n2CCCC3)cc1OC showed a growth of 94.1%. Work on CC(C)NC1CCC(Nc2ccnc3cc(Cl)ccc23)CC1 (centres undefined) yielded a growth of 57.9%. In the case of COc1ccc(C(O)c2ccccc2)cc1 (centres undefined), the growth is reported as 102%. CCOC(=O)C1=C(NC)OCC1=O gave a growth of 91.7%. OC(c1ccccn1)C(O)c1ccccn1 (centres undefined) gave a growth of 97.3%. Molecule CCN(CC)CCc1nc(-c2ccccc2)no1 has a growth of 104%. In the case of c1ccc(C(NC2CC3CCC2C3)c2ccccc2)cc1 (centres undefined), the growth is reported as 100%. With Cc1ccc(NC(=O)COC(=O)c2ccc(S(=O)(=O)N3CCCCCC3)cc2)cc1 the growth was 85.9%.
